An excerpt weighted towards active compounds, which were near 3.2% of everything screened.
CaV13 FRET inh: Primary screen for inhibitors of IQ motif and Ca2+-dependent inactivation inhibitor domain binding in CACNA1D, Förster resonance energy transfer in living cells, …; 0.098% of 340,000 active; HEK cells, CFP/YFP FRET ICDI-IQ, plate reader, 10 min; percent FRET-ratio fall versus neutral wells; inhibition, % at 12.3 µM; AID 743397;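 active means mean replicate inhibition of at least 30% and at least 1% of replicates passing that level; inconclusive means only one of the two criteria is met; inactive means neither criterion is met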;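 further: 0% = median of the neutral control wells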
DENV2 CPE: DENV2-induced cell death inhibition. DENV2-infected cells, cytopathic effect rescue, plate reader. CPE inhibition, % at 9.99 µM. 1.7% of 350,000 active; in the data active means CPE inhibition above about 20%, passing the limit was not always enough; inconclusive means no clear call, values can overlap the other calls; tested in BHK-21 cells;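 further: 0% = median of neutral control wells and 100% = median of positive control wells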
ERAP1 HTS inh: ERAP1 (human) enzyme inhibition; 0.15% of 340,000 active; recombinant ERAP1, Leu-AMC fluorescence, 60 min; AID 652197; Q9NZ08; inhibition, % at 10.7 µM;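 active means mean replicate inhibition of at least 30%, or all replicates individually reaching that 30% level; inactive means mean below 30% and not every replicate reaching it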;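 further: 0% = neutral control wells and 100% = L-leucinethiol positive control wells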
Target sequence (Q9NZ08 whole entry, looked up): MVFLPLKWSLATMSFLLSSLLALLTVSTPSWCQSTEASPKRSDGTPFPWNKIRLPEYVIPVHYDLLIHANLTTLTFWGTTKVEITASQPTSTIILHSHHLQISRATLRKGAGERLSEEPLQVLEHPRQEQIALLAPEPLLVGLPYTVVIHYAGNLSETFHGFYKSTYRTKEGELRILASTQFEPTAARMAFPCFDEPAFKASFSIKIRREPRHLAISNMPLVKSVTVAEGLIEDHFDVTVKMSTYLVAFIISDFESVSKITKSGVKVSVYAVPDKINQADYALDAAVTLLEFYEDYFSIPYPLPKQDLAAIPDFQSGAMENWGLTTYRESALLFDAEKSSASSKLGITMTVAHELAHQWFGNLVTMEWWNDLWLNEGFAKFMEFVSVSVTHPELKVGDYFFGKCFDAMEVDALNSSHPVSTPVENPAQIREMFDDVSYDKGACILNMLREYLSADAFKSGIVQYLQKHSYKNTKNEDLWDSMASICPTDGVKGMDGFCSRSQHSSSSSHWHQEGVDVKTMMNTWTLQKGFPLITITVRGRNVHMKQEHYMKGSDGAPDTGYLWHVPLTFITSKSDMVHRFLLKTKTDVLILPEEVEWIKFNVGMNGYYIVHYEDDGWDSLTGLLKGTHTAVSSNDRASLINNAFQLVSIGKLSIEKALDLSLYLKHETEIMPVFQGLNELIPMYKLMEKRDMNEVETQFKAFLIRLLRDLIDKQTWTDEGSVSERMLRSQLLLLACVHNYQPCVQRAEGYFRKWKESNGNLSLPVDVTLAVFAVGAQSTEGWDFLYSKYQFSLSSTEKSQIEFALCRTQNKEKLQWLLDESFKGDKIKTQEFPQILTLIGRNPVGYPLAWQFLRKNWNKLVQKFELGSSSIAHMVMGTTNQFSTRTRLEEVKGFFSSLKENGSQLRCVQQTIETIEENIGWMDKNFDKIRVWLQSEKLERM
rRNA inh HTS: selective bacterial rRNA inhibition in E. coli. E. coli WT GFP vs humanized-ribosome RFP mutants, fluorescence, 24 h; active compounds read low; DMSO median 0, no signal -100. GFP signal change (wild-type ribosome), % (test concentration not listed). 1.6% of 350,000 active;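 active means significant combined selectivity score with lowered wild-type GFP, culture density cut under 30%, mutant RFP and density less affected; inactive means any of these conditions unmet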
GSIS activator: primary screen for activators of insulin secretion dependent on glucose, INS-1E cells, GLuc reporter luminescence. INS-1E GLuc reporter insulin secretion, 2-3 h. activation, % at 16.6 µM. 0.61% of 370,000 active;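 active means lowest replicate activation of at least 40%, so every replicate reaches that level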;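 further: 0% = median of neutral control wells and 100% = median of IBMX positive control wells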
PGC1a acetyl inh: PGC1a acetylation modulation, inhibitor mode. U2OS PGC1a acetylation, AlphaScreen anti-acetyl-lysine; with virally co-expressed GCN5 acetyltransferase. 0.17% of 350,000 active. inhibition, % at 15.6 µM;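 active means every replicate shows inhibition of at least 40%; inconclusive means mean inhibition at least 40% but some replicate below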;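 further: 0% = neutral control wells and 100% = positive control wells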
* hit, by the source's call; ? = inconclusive; / = no result shown.

SMILES | CaV13 FRET inh | DENV2 CPE | ERAP1 HTS inh | rRNA inh HTS | GSIS activator | PGC1a acetyl inh
COC(=O)C1=C(C)N(Cc2cccc(C(F)(F)F)c2)C(=NCc2ccc(C(F)(F)F)cc2)NC1c1ccc(F)cc1 (stereo not drawn) | -4 | 8 | -3 | -39 | 875* | /
COc1ccc(NC(=S)N(Cc2ccc(Cl)cc2)Cc2ccc(C(=O)O)cc2)cc1Cl | -21 | -1 | 2 | -32* | -10 | /
COc1ccc(NC(=O)N(C)C[C@@H]2Oc3ccc(NC(=O)CCC(F)(F)F)cc3CC(=O)N([C@@H](C)CO)C[C@H]2C)cc1 | / | -4 | 4 | 1 | -5 | 4
C[C@@H]1CCCCO[C@@H](CN(C)C(=O)Nc2ccccc2)[C@@H](C)CN([C@@H](C)CO)C(=O)c2cc(NC(=O)Nc3ccc4c(c3)OCO4)ccc2O1 | / | -1 | 2 | 2 | 3 | 1
O=C(NCC[C@H]1CC[C@@H](NS(=O)(=O)c2cccc(F)c2)[C@H](CO)O1)C1CCC1 | / | -9 | 3 | 0 | 3 | 11
O=C(NCCc1ccc(Cl)cc1Cl)c1ccc2nc[nH]c2c1 | -3 | -2 | 1 | -8 | -8 | 9
NC(=O)COC(=O)CC(NC(N)=O)c1ccc(Cl)cc1 (stereo not drawn) | -5 | -3 | 5 | -1 | / | 107*
CC(=O)NC[C@@H]1[C@H](c2ccc(-c3cccc(F)c3)cc2)[C@H](CO)N1C(C)=O | / | 25* | 0 | -4 | -3 | 7
Cc1ccccc1-c1cnn(-c2cccc([N+](=O)[O-])c2)c1N | -6 | 3 | -1 | -46* | -5 | 15
COC(=O)C[C@H]1CC[C@H]2[C@@H](COc3ccc(NS(=O)(=O)c4cccc(F)c4)cc3C(=O)N2C)O1 | / | 3 | 0 | 3 | 11 | 7
C[C@@H]1CN([C@@H](C)CO)C(=O)Cc2cc(NC(=O)c3ccncc3)ccc2O[C@H]1CN(C)Cc1ccc(C(F)(F)F)cc1 | / | / | / | -9 | -11 | -14
C[C@@H](NC(=O)C[C@H]1C[C@@H]2c3cc(NC(=O)C4CCOCC4)ccc3O[C@@H]2[C@H](CO)O1)c1ccccc1 | / | 0 | -3 | -4 | 22 | 5
C[C@@H]1CN([C@@H](C)CO)C(=O)c2cc(NC(=O)Nc3ccc4c(c3)OCO4)ccc2O[C@H]1CN(C)C | / | 0 | -4 | 1 | 9 | -1
Cc1cc(C(F)(F)F)n(-c2nc(C(=O)NNS(=O)(=O)c3ccccc3)cs2)n1 | -5 | / | / | / | / | 42
CCOC(=O)N1CCN(CC(O)COc2ccccc2C(C)C)CC1 (stereo not drawn) | 0 | / | / | / | / | 5
Cc1ccc(-n2nc3c(c2NC(=O)C2CC2)CS(=O)(=O)C3)cc1 | -3 | 18 | -4 | 10 | 57* | 4
Cc1ccc(S(=O)(=O)N(C)C[C@@H]2Oc3ncc(-c4ccncc4)cc3C(=O)N([C@@H](C)CO)C[C@H]2C)cc1 | / | -9 | 0 | -6 | -1 | -11
COc1cccc(-c2cc(C(=O)N3CCc4ccccc4C3)no2)c1 | -3 | / | / | / | -11 | 8
C[C@H](CO)N1C[C@H](C)[C@H](CN(C)Cc2ccc(F)cc2)Oc2ncc(-c3cccc(C#N)c3)cc2C1=O | / | -2 | -3 | / | / | 6
NC(=S)NNc1c(F)c(F)c(F)c(F)c1F | -2 | -1 | 6 | -26* | 4 | /
C[C@H]1CCCCO[C@H](CN(C)C(=O)Cc2ccccc2)[C@@H](C)CN([C@@H](C)CO)C(=O)c2cc(NS(=O)(=O)c3ccc(Cl)cc3)ccc2O1 | / | 28* | 3 | 0 | -15 | 6
Cc1onc(-c2c(F)cccc2Cl)c1C(=O)c1ccccc1 | -3 | 5 | / | -24 | 3 | -9
COCC(=O)N1C[C@@H](C)[C@@H](OC)CN(C)C(=O)c2cc(NC(=O)c3cc(C)on3)ccc2OC[C@H]1C | / | 6 | -6 | -2 | 1 | -1
CN(Cc1c(F)cccc1Cl)C(=O)c1ccc(NS(=O)(=O)c2ccc3[nH]c(=O)[nH]c3c2)cc1 | -7 | -4 | 3 | -22* | -10 | /
O=C(C1CC1)N1CC[C@@H]2[C@H](CO)Nc3ccc(-c4cccc(F)c4)cc3[C@@H]21 | / | 11 | 0 | -8 | -36 | -1
SMILES | CaV13 FRET inh | DENV2 CPE | ERAP1 HTS inh | rRNA inh HTS | GSIS activator | PGC1a acetyl inh
CN(C)S(=O)(=O)c1ccc(C(=O)OCC(=O)c2ccc3c(c2)NC(=O)CO3)cc1 | -6 | -3 | / | 11 | 5 | 10
Cc1cc(C(=O)O/N=C(\N)c2ccc(C(C)(C)C)cc2)no1 | -2 | 65* | / | 12 | 7 | 0
Cc1ccc(-n2ccnc(SCC(=O)NC3CCCC3)c2=O)cc1Cl | -6 | -5 | -1 | 3 | 3 | /
COc1ccc(NC(=O)Nc2ccc3c(c2)C(=O)N([C@H](C)CO)C[C@@H](C)[C@H](CN(C)S(C)(=O)=O)OCCCC[C@H](C)O3)cc1 | / | 5 | 1 | 2 | -13 | -6
O=C(CCC1CCCN(C(=O)c2cc(C3CC3)[nH]n2)C1)N1CCN(c2ccccn2)CC1 (stereo not drawn) | -4 | -2 | 0 | 2 | 5 | 98*
Cc1noc(C)c1NC(=O)Nc1ccc2c(c1)C(=O)N([C@H](C)CO)C[C@H](C)[C@@H](CN(C)Cc1ccc(Cl)c(Cl)c1)OCCCC[C@@H](C)O2 | / | -17 | -1 | 3 | 0 | -2
CC(C)C#Cc1cnc2c(c1)C(=O)N([C@@H](C)CO)C[C@@H](C)[C@@H](CN(C)Cc1ccccc1)O2 | / | -2 | -3 | -1 | 0 | -5
CCOc1cc(/C=C2\N=C(C)OC2=O)cc(Br)c1OCCc1ccccc1 | -7 | -7 | 0 | -24* | -5 | 9
Cc1ccccc1CN1CCNC(=O)C1CC(=O)O (stereo not drawn) | -9 | 33* | -1 | 1 | -1 | 2
COC(=O)c1ccc(NC(=O)C2CC3CCC2C3)cc1 (stereo not drawn) | -2 | 47* | / | -16 | -15 | -13
Cc1noc(C)c1NC(=O)Nc1ccc2c(c1)C(=O)N([C@@H](C)CO)C[C@H](C)[C@H](CN(C)C(=O)NC1CCCCC1)OCCCC[C@@H](C)O2 | / | 29* | -1 | 0 | 14 | -6
Cc1[nH]n(-c2cccc(Cl)c2)c(=O)c1C=NCC(C)C | 5 | -5 | -1 | -21* | -8 | -1
C[C@H](CO)N1C[C@H](C)[C@H](CN(C)Cc2ccc(C(=O)Nc3ccccc3N)cc2)Oc2ccc(NC(=O)Cc3ccccc3)cc2CC1=O | / | 32* | -1 | -4 | -7 | -7
CCc1ccc(NC(=O)CCC(=O)N2CCSc3ccccc32)cc1 | -2 | -2 | -1 | -22 | -16 | 0
CC(C)C#Cc1ccc2c(c1)O[C@@H](CN(C)C(=O)CN(C)C)[C@@H](C)CN([C@@H](C)CO)S2(=O)=O | / | 31* | 2 | 4 | -4 | -5
CCO/N=C1\C(=O)N(c2ccccc2)c2ccccc21 | -4 | -5 | 1 | -5 | 28 | -1
CCCCCCCC[n+]1cccc2c3ccccc3ccc21 | -19 | -6 | -7 | -56 | -76 | -9
C=CCn1c(SCC(=O)Nc2ccc(-c3nc4ccc(C)cc4s3)cc2)nnc1-c1ccccc1 | -9 | / | / | / | 122* | 9
O=C(Nc1nnc(-c2ccc(F)cc2)s1)C1CCN(S(=O)(=O)c2ccc(Cl)cc2)CC1 | -4 | / | / | / | 60* | /

Source: PubChem BioAssay
